Source: PubChem BioAssay AID1345083 (National Center for Advancing Translational Sciences (NCATS), 2018)
Among all 94,000 compounds or so, about 6,200 (6.6%) were called active. Not shown: some 31% with an inconclusive outcome. Shown is part of a subset that was picked to be rich in actives. Unmarked numbers belong to inactive results. Calls follow the shape of the dose curve; as a rule, active = well fitted inhibition curve with a large enough effect; inconclusive = small, poorly fitted or top-dose-only effect; inactive = flat fitted curve, though single readings scatter.

assay: Cytotoxic Profiling in HEK 293 Cell Line of Diverse Libraries Using Quantitative High-Throughput Screening; settings: HEK 293 viability, ATP luminescence (CellTiter-Glo), 48-72 h; series mostly up to 115 µM; activity change, negative = cytotoxicity: at the top concentration; also: nearly all actives have a fitted effect of over 60% in size
Text: Cell-based phenotypic screening is a commonly used approach to discover biological pathways, novel drug targets, chemical probes and high-quality hit-to-lead molecules. Many hits identified from high-throughput screening campaign are ruled out through a series of follow-up potency, selectivity/specificity, and cytotoxicity assays. Prioritization of molecules with little or no cytotoxicity for a more in-depth downstream evaluation influence the future direction of projects, so cytotoxicity profiling of the screening libraries at early stage is essential for increasing the likelihood of candidate success. In this study, we analyzed results from a cell-based cytotoxicity screening campaign, comprising nearly 10,000 compounds in NCATS annotated libraries, and over 100,000 compounds in a diversity library, evaluated in four normal cell lines (HEK 293, NIH 3T3, CRL-7250 and HaCat) and a cancer cell line (KB 3-1, a HeLa subline) with overall screening outcomes, hit rates, pan-activity and selectivity. For the annotated library, we also examined the primary targets and mechanistic pathways regularly associated with cell death. To our knowledge, this is the first study to use high-throughput screening to profile large libraries for cytotoxicity assessment in both normal and cancer cell lines. In summary, the results generated here constitutes a valuable resource for the scientific community and provides insight on identifying cytotoxic compounds with particular mechanisms of action, and prioritizing compounds with suitable cytotoxicity profile for further evaluation.
HEK 293 cells were seeded into white 1536-well plates using a Multidrop Combi peristaltic dispenser (ThermoFisher, Waltham, MA) at a density of 250 cells/well in 5 uL of medium respectively. A pintool (Kalypsys) was used to transfer 23 nL of compound solution to the 1536-well assay plates. After 48 or 72 hr incubation at 37 degree Celsius, 5% CO2 and 95% humidity, 2.5 uL of CellTiter-Glo (Promega) was dispensed into each well using a dispenser (Aspect Automation, St. Paul, MN) with solenoid valves (Lee Valves, Westbrook CT). Plates were left at room temperature for 10 min before imaging the ATP-coupled luminescence using a ViewLux microplate imager (PerkinElmer, Waltham, MA).
% is scaled to controls: 0 for no effect and ±100 for the full control effect; potency is read from the fitted curve at half-maximal effect.

Row | Structure (SMILES) | activity change, negative = cytotoxicity | Potency | outcome
1 | COc1cc(C)c(CN2CCN3C(=O)CNC(=O)C3C2)cc1C(C)C (stereo not drawn) | -23.9% |  | 
2 | O=C(c1ccccc1)N1CCOc2ccc(CN3CCc4ccccc4C3)cc2C1 |  | 44.7 µM (active) | 
3 | CCOc1ccc2c(n1)CCN(C(=O)C(C)C)C2 | -20.1% |  | 
4 | Cc1nccn1CC(=O)NCC1CCN(c2cc(-c3ccccc3)[nH]n2)CC1 | 0.823% |  | 
5 | Cn1ncc2c(C(=O)Nc3ccc(F)cc3)cc(-c3ccc(Cl)cc3Cl)nc21 | 0.727% |  | 
6 | COCCN1C(=O)Cc2ccccc2C1C(=O)NCC1CCCCC1 (stereo not drawn) | 10% |  | 
7 | Cc1cc2nc3n(c(=O)c2n1CC(=O)NC1CCCCC1)CCCC3 | 8.3% |  | 
8 | CCC(C)NC(=O)Cc1csc2nc(C)c(-c3cc(C)n(-c4ccc(C(C)C)cc4)n3)c(=O)n12 (stereo not drawn) |  |  | inactive
9 | COc1ccccc1N1CCCc2ncc(C(=O)N3CCCC[C@@H]3c3ccccc3)cc21 |  | 89.1 µM (active) | 
10 | CN(C)CCNC(=O)C[C@@H]1c2nc(NC(=O)c3ccc(C(C)(C)C)cc3)sc2C[C@@H]2[C@](C)(CO)[C@H](O)CC[C@]21C |  | 31.6 µM (active) | 
11 | CC(C)CC(=O)NCC1Cn2cccc2CN1Cc1ccccc1 (stereo not drawn) | -15.5% |  | 
12 | COc1ccc(CC(=O)N2CCC3(CC2)CC(O)CCO3)cc1OC (stereo not drawn) |  |  | inactive
13 | O=C(NCc1ccc(C(F)(F)F)cc1)c1ccc2nnc(-c3ccc(C(F)(F)F)cc3)n2c1 |  | 35.5 µM (active) | 
14 | COc1cccc(NC(=O)N[C@H]2CCN(C(=O)C=C(C)C)[C@@H]2C(=O)N[C@@H](Cc2cccs2)C(N)=O)c1 | -0.217% |  | 
15 | COC[C@H]1NC(=O)CC[C@H]1C(=O)NCc1cccc(C(F)(F)F)c1 | 2.55% |  | 
16 | Cn1ncc2c(C(=O)NC3CCCCC3)cc(-c3cccnc3)nc21 | -18.9% [at 172 µM] |  | 
17 | O=C(Cn1nc(-c2ccco2)ccc1=O)NC1CCCc2c1[nH]c1c(Cl)cccc21 (stereo not drawn) |  |  | inactive
18 | CN(Cc1ccccc1)C(=O)C[C@@H]1CCNC[C@@H]1Cc1cc(-c2ccc(C(C)(C)C)cc2)on1 |  | 14.1 µM (active) | 
19 | CCOC(=O)C1CC1CN1CCCC12Cc1ccccc1CNC2=O (stereo not drawn) | -17.2% |  | 
20 | CC(C)CN1CCN(C2CCOC3(CCN(S(=O)(=O)c4cccs4)CC3)C2)CC1 (stereo not drawn) |  |  | inactive
21 | Cc1ccc(Cl)cc1NC(=O)N1C[C@@H](F)C[C@H]1C(=O)N1CCCCC1 | 0.438% |  | 

Row | Structure (SMILES) | activity change, negative = cytotoxicity | Potency | outcome
22 | O=C(NCc1cnn(Cc2ccccc2)c1)c1ccc2oc(-c3cccc(F)c3)nc2c1 |  | 7.08 µM (active) | 
23 | COc1ccc(NC(=O)N2CCC(CC(=O)NCc3ccccc3)C2)cc1OC (stereo not drawn) | -0.0483% |  | 
24 | CCC(CC)N1CCN(C(=O)c2ccc3c(c2)N(S(C)(=O)=O)CC3)CC1 | -6.68% |  | 
25 | CN1CCN(C(=O)c2ccc3nnc(C(C)(C)C)n3c2)CC1 | 0.0478% [at 172 µM] |  | 
26 | CNc1ncc(C(=O)N[C@@H]2COCC[C@@H]2OCc2c(C)noc2C)cn1 | -16.4% |  | 
27 | O=C(Cc1cccc(F)c1)Nc1cnc(-c2cccnc2)nc1 | -0.423% |  | 
28 | CNC(=O)[C@@H](Cc1ccccc1)N1CCC[C@H]1C(=O)N1CCC1 | -10.8% [at 172 µM] |  | 
29 | COc1cccc(Nc2n[nH]c(C(O)c3cccc(C(F)(F)F)c3)n2)c1 (stereo not drawn) |  | 79.4 µM (active) | 
30 | Cc1ccc(NC(=O)CC2CCCN(c3cn[nH]c(=O)c3)C2)cc1F (stereo not drawn) |  |  | inactive
31 | O=C(Cc1cc(F)c(F)c(F)c1)N1CCC(Cc2cccc(CO)c2)C1 (stereo not drawn) | -29.4% |  | 
32 | N#Cc1ccc(CN2CC3CCC(C2)N3c2ccc(C(F)(F)F)cc2)cc1 | 1.8% |  | 
33 | O=C(NCC1CC1)C1CCCN(C2CCN(Cc3ccncc3)CC2)C1 (stereo not drawn) | -7.71% |  | 
34 | CNC(=O)[C@H]1C[C@H](Oc2cccnc2)CN1C(=O)NCCc1ccccc1 |  |  | inactive
35 | CN(C)C(=O)C1CN(C(=O)c2ccccc2Cl)CC12CCOCC2 (stereo not drawn) | -0.809% |  | 
36 | O=C(CCC1CCN(C(=O)c2ccccc2F)CC1)Nc1cccc(Cl)c1 |  | 12.6 µM (active) | 
37 | CCC(=O)N1CCC2(CC1)CC(N1CCN(CC(C)C)CC1)CCO2 (stereo not drawn) | -2.2% |  | 
38 | O=C(c1ccoc1)N1CCOc2ccc(CN3CCc4ccccc4C3)cc2C1 |  | 39.8 µM (active) | 
39 | CC(C)CNC(=O)c1nc2sccn2c1-c1ccncc1 |  |  | inactive [at 172 µM]
40 | Cc1noc(-c2ccccc2OC2CCN(C(=O)c3cnccc3C)C2)n1 (stereo not drawn) | -0.104% |  | 
41 | CC(=O)NC1CN(c2ccnc3ccnn23)C1 | -10.6% [at 172 µM] |  | 
42 | O=C(C[C@@H]1CCNC[C@@H]1Cc1cc(CSc2ccccc2)on1)NCc1ccc2c(c1)OCO2 |  | 35.5 µM (active) | 

Row | Structure (SMILES) | activity change, negative = cytotoxicity | Potency | outcome
43 | CC(C)c1nc(CCNC(=O)[C@H]2CNC[C@@H](C(=O)N3CCCC3)C2)cs1 | -4.75% |  | 
44 | COC(=O)NC1CCCN(c2ccc3nnc(C)n3n2)C1 (stereo not drawn) |  |  | inactive [at 172 µM]
45 | O=[S+]1([O-])NC2(CCN(Cc3ccccc3)CC2)COc2ccccc21 | -3.51% |  | 
46 | Cc1ccc(N2CCN(C(=O)c3ccc4c(c3)N(C)C3CCCCCN3C4=O)CC2)cc1 (stereo not drawn) |  | 39.8 µM (active) | 
47 | COc1cccc(CC(=O)N2CCC(CC3CC3)(NC(=O)c3ccccc3)CC2)c1 | -16.1% |  | 
48 | CCOc1ccc(NC(=O)C2(Cc3cccnc3)CCCCC(=O)N2)cc1 (stereo not drawn) | -22.4% |  | 
49 | CCCc1sc(NC(=O)C[C@H]2NC(=O)c3ccccc3NC2=O)nc1C(=O)OC |  |  | inactive
50 | O=C1CCN(Cc2ccncc2)CCCC(C(=O)Nc2cccc(F)c2)CCN1 (stereo not drawn) | -1.43% |  | 
51 | CNC(=O)c1noc([C@@H]2CC(F)(F)CN2Cc2ccc(C)cn2)n1 | 1.02% |  | 
52 | c1ccc(CO[C@@H]2CO[C@H]3[C@@H]2OC[C@@H]3n2nnnc2SCc2ccco2)cc1 |  | 89.1 µM (active) | 
53 | CCc1nc(-c2c3n(c(=O)n(CC(=O)Nc4cccc(Cl)c4C)c2=O)CCCC3)no1 | 16% |  | 
54 | COc1ccc(F)cc1-c1ccc(CN2CCC(N[S+](=O)([O-])c3ccccc3)C2)cc1 (stereo not drawn) |  | 44.7 µM (active) | 
55 | O=C(c1ccc2cc[nH]c2c1)N1CCCN(c2cc(-c3ccc(Cl)cc3)[nH]n2)CC1 |  | 39.8 µM (active) | 
56 | CN1CCCN(C(=O)c2cc(F)ccc2F)c2ccccc21 | -29.6% |  | 
57 | CC(C)c1nnc(C2CN(C(=O)c3ccc4ccccc4n3)CC23CCOCC3)o1 (stereo not drawn) | -0.559% |  | 
58 | Cc1nc(CCNS(=O)(=O)Cc2cccc(Cl)c2)no1 | 3.75% |  | 
59 | O=C(Nc1ccc(Cl)cc1)N[C@H]1CO[C@H]2[C@@H]1OC[C@H]2O |  |  | inactive
60 | CN1CCCCCC1C(=O)NCc1cccnc1Oc1ccccc1F (stereo not drawn) |  |  | inactive
61 | O=C(NCCN[S+](=O)([O-])c1cccs1)c1ccc(-c2cccc(C(F)(F)F)c2)cc1 |  | 44.7 µM (active) | 
62 | Cn1ccc(C(=O)N2C[C@H]3CN(C4CCOCC4)C[C@@]3(C(=O)O)C2)n1 | -0.816% |  | 
63 | O=C(c1ccn[nH]1)N1CCC[C@H](n2c(=O)n(CC3CC3)c3cccnc32)C1 | -3.78% |  | 
